{"source": "the supplement of paper PMC7866885", "about": "“A novel bicyclic 2,4-diaminopyrimidine inhibitor of Streptococcus suis dihydrofolate reductase” (PeerJ, 2021)", "note": "± gives the standard deviation.", "data": [{"tested_on": "Streptococcus suis P1/7", "experiment": "percent growth relative to DMSO control; higher = less growth inhibition", "details": "10 µM; incubation time 18 h", "description": "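CLSI broth microdilution: 5x10^4 CFU of Streptococcus suis (strain P1/7 or HE06) incubated with 10 µM Pathogen Box compound in cation-adjusted Mueller Hinton broth, 37 °C, 5% CO2, 18 h. Growth read as OD600 and expressed as percent of the DMSO-treated control (100%); mean ± SD of three independent experiments.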", "units": {"percent growth": "%"}, "values": [{"smiles": "CN1CCN(c2cc(-c3ccc(F)cc3)nc(-c3ccncc3)n2)CC1", "percent growth": "89.1 ± 28"}, {"smiles": "N#Cc1ccc(-c2cnc(N)c(-c3ccc(C(N)=O)cc3)n2)cc1", "percent growth": "73.1 ± 4.3"}, {"smiles": "COc1ccc(-c2nnc3ccc(-c4cccc(C(C)C)c4)cn23)cc1OC", "percent growth": "68 ± 20"}, {"smiles": "Brc1cncc(-c2cc(NCCCn3ccnc3)nc(-c3ccccc3)n2)c1", "percent growth": "43.7 ± 51"}, {"smiles": "C[C@@H]1[C@H](O)[C@@H](C)/C=C/C=C/C=C/C=C/C=C/C=C/C=C/[C@H](O[C@@H]2O[C@H](C)[C@@H](O)[C@H](N)[C@@H]2O)C[C@@H]2O[C@](O)(C[C@@H](O)C[C@@H](O)[C@H](O)CC[C@@H](O)C[C@@H](O)CC(=O)O[C@H]1C)C[C@H](O)[C@H]2C(=O)O", "percent growth": "92.3 ± 14"}, {"smiles": "FC(F)(F)c1cnc(Sc2nnc(-c3ccncc3)o2)c(Cl)c1", "percent growth": "67.2 ± 20"}, {"smiles": "CC(C)n1nc(-c2cc3c(Cl)cccc3[nH]2)c2c(N)ncnc21", "percent growth": "74.2 ± 5.9"}, {"smiles": "Cc1cc(Cl)c(S(=O)(=O)N2CCCC2)cc1OCC(=O)NC1CCCCC1", "percent growth": "63.6 ± 18"}, {"smiles": "O=C(NC1CCN(c2ccnc3ccccc23)C1)c1cccc(C(F)(F)F)c1", "note": "(stereo not given)", "percent growth": "81.5 ± 25"}, {"smiles": "Cc1[nH]c2cc(F)cc(F)c2c(=O)c1-c1ccc(Oc2ccc(OC(F)(F)F)cc2)cc1", "percent growth": "88.9 ± 18"}, {"smiles": "Nc1nccc2ccc(-c3ccc4nccn4c3)cc12", "percent growth": "61.4 ± 20"}, {"smiles": "CC(=O)Oc1ccccc1C(=O)Nc1ncc([N+](=O)[O-])s1", "percent growth": "35.5 ± 5.8"}, {"smiles": "NCCN(C(=O)c1ccc(Cl)cc1Cl)c1ccc(OCc2ccc(Cl)cc2)cc1", "percent growth": "25 ± 43"}, {"smiles": "c1cncc(NCc2ccc(-c3cc4ccncc4cc3OC3CCNCC3)s2)c1", "percent growth": "66.3 ± 22"}, {"smiles": "CC(C)=CCC/C(C)=C\\CNCCNC1C2CC3CC(C2)CC1C3", "note": "(stereo not given)", "percent growth": "-0.0282 ± 0.049"}, {"smiles": "Cc1ccccc1CN1CCC(O)(c2ccc(Cl)c(C(F)(F)F)c2)CC1", "percent growth": "102 ± 50"}, {"smiles": "CC(C)(C)CN1C(=O)C(c2ccccc2)(c2ccccc2)N=C1N", "percent growth": "49.6 ± 44"}, {"smiles": "CC(=O)Nc1ccc(NC(=O)c2cc(-c3cc(Cl)ccc3O)[nH]n2)cc1", "percent growth": "104 ± 13"}, {"smiles": "O=C(NC1CC1)c1ccc(N2CCOc3ccc(Cl)cc32)s1", "percent growth": "85.5 ± 14"}, {"smiles": "COc1ccc(Nc2ccccc2NC(=O)c2ccc(O)nc2)cc1", "percent growth": "99.1 ± 41"}, {"smiles": "C[C@H](C(N)=O)N1CCCC[C@@H]1c1ccc(OCc2cccc(F)c2)cc1", "percent growth": "89.7 ± 15"}, {"smiles": "Cc1ccc(S(=O)(=O)n2cc(-c3ccnc(N)c3)c3cc(Br)cnc32)cc1", "percent growth": "61.5 ± 15"}, {"smiles": "O=C(NCCN1CCCC1)c1cc(NCCN2CCOCC2)nc2ccc(Cl)cc12", "percent growth": "83.1 ± 11"}, {"smiles": "CC(C)N=c1cc2n(-c3ccc(Cl)cc3)c3ccccc3nc-2cc1Nc1ccc(Cl)cc1", "percent growth": "48.2 ± 42"}, {"smiles": "COc1ccc(-c2cnc3ccc(N4CCCC4)nn23)cc1OC", "percent growth": "77.7 ± 7.5"}, {"smiles": "O=C(Nc1ccnc(-c2cccnc2)n1)c1cc(C(F)(F)F)cc(C(F)(F)F)c1", "percent growth": "123 ± 50"}, {"smiles": "Nc1ncc(Br)cc1-c1nc2cc(Cl)cnc2[nH]1", "percent growth": "100 ± 9.8"}, {"smiles": "CCN(CC)CCCCCCNc1cc(OC)cc2c(C)ccnc12", "percent growth": "83.2 ± 15"}, {"smiles": "CC(Oc1ccccc1)C(=O)Nc1nc(-c2ccccn2)cs1", "note": "(stereo not given)", "percent growth": "2.35 ± 2.4"}, {"smiles": "O=C(C1CCN(c2nnnn2-c2ccccc2)CC1)N1CCc2ccccc2C1", "percent growth": "62.4 ± 21"}, {"smiles": "O[C@@H](c1cc(C(F)(F)F)nc2c(C(F)(F)F)cccc12)[C@H]1CCCCN1", "percent growth": "97.7 ± 18"}, {"smiles": "Cn1ccnc1CNCCS(=O)(=O)c1cccc(Nc2ccc(-c3cccc(F)c3)cn2)c1", "percent growth": "35 ± 38"}, {"smiles": "FC(F)(F)c1cc(NCCc2ccccc2)nc(-c2ccccn2)n1", "percent growth": "9.89 ± 17"}, {"smiles": "COc1ccc(CN2CCOc3ccc(C(C)(O)CN(C)C)cc3C2)cc1C", "note": "(stereo not given)", "percent growth": "101 ± 27"}, {"smiles": "COCC(C)NC(=O)CSc1ncnc2sc(-c3ccccc3)cc12", "note": "(stereo not given)", "percent growth": "84.8 ± 13"}, {"smiles": "COc1ccc(Cn2cnc3c(-c4ccco4)nc(Cl)nc32)cc1", "percent growth": "102 ± 42"}, {"smiles": "Cc1nn2c(=O)c3c([nH]c2c1-c1ccc(Cl)cc1)CCCC3", "percent growth": "12.7 ± 22"}, {"smiles": "CCCn1nnc(NC(=O)COc2ccc(C3CCCCC3)cc2)n1", "percent growth": "85.9 ± 12"}, {"smiles": "CCS(=O)(=O)N(Cc1ccco1)Cc1cc2ccc(C)cc2nc1O", "percent growth": "77.1 ± 19"}, {"smiles": "O=C(CCC1CCCCC1)Nc1cccc(-c2nnc(-c3ccco3)o2)c1", "percent growth": "111 ± 46"}]}]}
